The results in this text go back to PubChem BioAssay (Tox21).

Test [1] can be described thus: qHTS assay to identify small molecule antagonists of the thyroid receptor (TR) signaling pathway - cell viability counter screen (AID 743064). Also: nearly all actives have a fitted effect of over 50% in size. Also: potency is read from the fitted curve at half-maximal effect. To be noted: GH3.TRE-Luc viability, CellTiter-Fluor, 24 h; series mostly up to 70.3 µM. In a few lines:
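Counter screen for cytotoxicity: compound plus T3 (1 nM final) on GH3.TRE-Luc cells, 23.5 h at 37 °C, then fluorescence viability readout with CellTiter-Fluor.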
Background: qHTS replaces the single test concentration by a dilution series.

A short description of test [2]: qHTS assay to identify small molecule antagonists of the thyroid receptor (TR) signaling pathway (AID 743065). Also: nearly all actives have a fitted effect of over 55% in size. Also: potency is read from the fitted curve at half-maximal effect. To be noted: GH3.TRE-Luc, T3-stimulated luciferase inhibition, 23.5 h; series mostly up to 70.3 µM. An outline of the steps: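 GH3.TRE-Luc rat pituitary cells (two TREs driving luciferase) were dosed with compound, then stimulated with 1 nM T3 (final) for 23.5 h at 37 C. ONE-Glo luminescence was the read-out, with CellTiter-Fluor fluorescence as the cytotoxicity counter-screen.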

In test [3] the test system is thyroid hormone receptor (rat, GH3 cells). In words: qHTS assay to identify small molecule agonists of the thyroid receptor (TR) signaling pathway (AID 743066; calls by dose curve). The settings on record: GH3.TRE-Luc cells, TR agonist luciferase, 24 h; series mostly up to 83.9 µM.
Test [4] addresses Estrogen receptor (Homo sapiens) (UniProt P03372). Nature of the test: qHTS assay to identify small molecule antagonists of the estrogen receptor alpha (ER-alpha) signaling pathway (AID 743069; active = well fitted curve in the direction sought with a large enough effect in the signal ratio in the repeat runs, not every such curve was filed as active; the % refers to the signal ratio). The settings on record: HEK293 ER-alpha-UAS-bla, beta-lactamase ratio, antagonist mode; series mostly up to 69.4 µM. In a few lines:
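HEK293 ER-alpha-UAS-bla GripTite cells, held overnight in 2% charcoal-stripped FBS, 5,000 cells/well, preincubated 4 h, then compound plus 17beta-estradiol for 18 h at 37C. Beta-lactamase read by LiveBLAzer B/G FRET substrate, 2 h at room temperature.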

Test [5] has the same target. Nature of the test: qHTS assay to identify small molecule agonists of the estrogen receptor alpha (ER-alpha) signaling pathway (AID 743075; calls by dose curve). The settings on record: HEK293 ER-alpha-UAS-bla, beta-lactamase FRET ratio, 18 h; series mostly up to 70.1 µM.
Test [6] has the same target. In words: qHTS assay to identify small molecule agonists of the estrogen receptor alpha (ER-alpha) signaling pathway using the BG1 cell line (AID 743079). Also: nearly all actives have a fitted effect of over 20% in size. Also: potency is read from the fitted curve at half-maximal effect. The settings on record: BG1Luc4E2 cells, ERE-luciferase agonist, 22 h.
Test [7] is described as follows: qHTS assay to identify small molecule antagonists of the estrogen receptor alpha (ER-alpha) signaling pathway using the BG1 cell line (AID 743080; calls by dose curve;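 also: BG1 cells stimulated with 17beta-estradiol alongside compound; nearly all actives have a fitted effect of over 25% in size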). To be noted: BG1Luc4E2 ERE-luciferase antagonist mode, luminescence; series mostly up to 70.3 µM. In a few lines:
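After 5 days in phenol-red-free 10% charcoal-stripped FBS medium, BG1-Luc-4E2 cells were seeded, left 24 h at 37 C, co-treated with compounds and 17beta-estradiol for 21.5 h, then assayed for viability and luciferase.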

Another test addresses Aromatase (Homo sapiens) (UniProt P11511). Nature of the test: qHTS assay to identify aromatase inhibitors (AID 743083). Also: nearly all actives have a fitted effect of over 55% in size. Also: potency is read from the fitted curve at half-maximal effect. To be noted: MCF-7 aro ERE, testosterone-driven ERE luciferase, 24 h; series mostly up to 70.3 µM.
A short description of test [8]: qHTS assay to identify small molecule antagonists of the estrogen receptor alpha (ER-alpha) signaling pathway - cell viability counter screen (AID 743074; calls by dose curve;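 also: HEK293 cells carrying ER-alpha-UAS-bla reporter stimulated with 17beta-estradiol; nearly all actives have a fitted effect of over 45% in size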; also: potency is read from the fitted curve at half-maximal effect). The settings on record: ERalpha-bla HEK293 viability, CellTiter-Glo luminescence, 18 h; series mostly up to 69.4 µM.
The nature of test [9]: qHTS assay to identify small molecule antagonists of the estrogen receptor alpha (ER-alpha) signaling pathway using the BG1 cell line - cell viability counter screen (AID 743081).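 Also: compound given together with 17beta-estradiol as the ER stimulus; nearly all actives have a fitted effect of over 45% in size.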 To be noted: BG1Luc4E2 viability, CellTiter-Fluor, 22 h; series mostly up to 70.3 µM.

“And” between values parts separate entries of the source, which are not always exact repeats. Equal values may be shown once. Inconclusive results are not listed. Where a structure was tested more than once in an assay, its records may differ in their call. The source made the active and inactive calls. Unless noted, calls follow the shape of the dose curve; as a rule, active = well fitted curve in the direction sought with a large enough effect in the repeat runs; inconclusive = weak or mixed curves; inactive = no such curve, though single readings can be large; an effect the other way counts as inactive or inconclusive.
% is scaled to controls: 0 for no effect and ±100 for the full control effect.

Chain of Aromatase (Homo sapiens) (P11511 whole entry, looked up): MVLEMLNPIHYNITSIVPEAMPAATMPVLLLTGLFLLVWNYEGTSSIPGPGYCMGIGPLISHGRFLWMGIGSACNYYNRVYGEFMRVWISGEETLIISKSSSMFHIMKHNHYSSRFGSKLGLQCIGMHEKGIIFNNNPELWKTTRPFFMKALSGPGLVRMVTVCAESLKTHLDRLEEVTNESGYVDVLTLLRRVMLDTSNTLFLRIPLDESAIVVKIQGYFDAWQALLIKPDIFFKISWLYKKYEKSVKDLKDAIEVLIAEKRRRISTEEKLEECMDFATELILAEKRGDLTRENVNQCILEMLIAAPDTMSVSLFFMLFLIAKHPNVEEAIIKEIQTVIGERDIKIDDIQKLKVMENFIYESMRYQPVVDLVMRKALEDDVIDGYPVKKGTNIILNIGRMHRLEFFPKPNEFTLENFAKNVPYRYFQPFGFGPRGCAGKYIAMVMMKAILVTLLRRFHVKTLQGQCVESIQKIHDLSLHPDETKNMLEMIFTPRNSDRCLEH
Chain of Estrogen receptor (Homo sapiens) (P03372 whole entry, looked up): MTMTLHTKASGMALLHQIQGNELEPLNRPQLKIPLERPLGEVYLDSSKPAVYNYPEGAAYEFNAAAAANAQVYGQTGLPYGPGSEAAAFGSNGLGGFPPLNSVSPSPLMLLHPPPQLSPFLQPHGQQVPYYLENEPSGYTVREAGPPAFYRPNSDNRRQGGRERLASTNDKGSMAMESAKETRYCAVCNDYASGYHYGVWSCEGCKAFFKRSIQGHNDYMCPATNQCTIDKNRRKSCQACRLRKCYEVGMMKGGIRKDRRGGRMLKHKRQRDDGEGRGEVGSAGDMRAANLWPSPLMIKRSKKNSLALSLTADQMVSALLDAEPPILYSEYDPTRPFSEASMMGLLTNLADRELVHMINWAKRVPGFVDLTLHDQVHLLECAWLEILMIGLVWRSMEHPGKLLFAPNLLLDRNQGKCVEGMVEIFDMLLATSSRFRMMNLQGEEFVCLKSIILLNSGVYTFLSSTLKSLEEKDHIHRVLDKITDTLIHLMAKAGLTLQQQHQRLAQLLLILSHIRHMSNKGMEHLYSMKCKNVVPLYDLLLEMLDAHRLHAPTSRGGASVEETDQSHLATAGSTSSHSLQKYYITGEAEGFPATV

Regarding `CC1N=C(N)OC1c1ccccc1` (stereo not given), the Potency result in test [1], in test [2], in test [3], in test [4], in [5] and in test [7] was “inactive” throughout. In addition, the Potency result with Aromatase (Homo sapiens) was “inactive”. For the same molecule, the activation in test [6] (at 70.3 µM (top of the series)) is 10.7% (inactive).
With `CCOC(=O)CCl`, the Potency entry in test [1], in [2], in test [3], in [4], in test [8] and in test [5] was “inactive” each time. Further, the Potency entry (in test [7]; in test [9]; with Aromatase (Homo sapiens)) was “inactive” each time. For the same molecule, in test [6] (at 70.3 µM (top of the series)), the activation is 26.5% (inactive).
For the molecule `CCOC(=O)COc1ccc(Cl)cc1Cl`, the Potency entry in [1], in [2], in [3], in [8] and in [9] was “inactive” throughout.
Consider `C/C=C/CC#N`, for which the Potency result in test [1], in test [2], in test [3], in test [4], in test [5] and in [7] was “inactive” throughout. In addition, the Potency entry (in test [9]; with Aromatase (Homo sapiens)) was “inactive” throughout.
Turning to `CN(C)CCc1c[nH]c2cccc(OP(=O)(O)O)c12`, the Potency entry in test [1], in test [2], in [3], in [4], in test [5] and in [7] was “inactive” throughout. For the same molecule, the Potency entry (in test [9]; in the test with Aromatase (Homo sapiens)) was “inactive” each time. Further, in test [6] (at 70.3 µM (top of the series)), the activation is -12.3% (inactive).
Take `COc1cc(CC(C)N)cc(OC)c1OC` (stereo not given): the Potency entry in test [1], in [2], in test [3], in test [4], in test [5] and in test [7] was “inactive” throughout. Further, the Potency entry with Aromatase (Homo sapiens) is “inactive”. The activation in [6] (at 95 µM (top of the series)) was -7.73% (inactive).
In the case of `CC(C)[C@]12CC(=O)[C@H](C)[C@H]1C2`, the Potency result (in [1]; in test [2]; in [3]; in [8]; in test [9]; with Aromatase (Homo sapiens)) was “inactive” in each case.
On to `CC(C)(C)C(=O)C(Cl)Cl`, for which the Potency result in test [1], in test [2], in [3], in test [8] and in [9] was “inactive” each time.
As for `CC(Cl)(Cl)Cl`, the Potency entry (in test [1]; in [2]; in test [3]; in test [8]; in test [9]; with Aromatase (Homo sapiens)) was “inactive” each time.
With `CC(C)c1ccc(O)cc1`, the Potency result (in test [1]; in test [2]; in test [3]; in test [8]; in test [9]; in the test with Aromatase (Homo sapiens)) was “inactive” each time.
Regarding `CC(C)(C)c1cc(O)ccc1O`, the Potency in [1] is 8.41 µM (active) and 68.6 µM (active) and 48.6 µM (active); in test [2] it was 6.68 µM (active) and 61.1 µM (active) and 38.6 µM (active); in test [8], “inactive and 26.8 µM (active)”; with Aromatase (Homo sapiens), “inactive and 26.6 µM (active)”. For the same molecule, the Potency entry in test [3], in test [4], in test [5], in test [7] and in [9] was “inactive” throughout.
For the molecule `O=[N+]([O-])c1cccc(CCl)c1`, the Potency entry in test [1], in test [2], in test [3], in test [8] and in [9] was “inactive” in each case.
For the molecule `CCCC(C)(COC(N)=O)COC(N)=O`, the Potency result (in test [1]; in [2]; in [3]; in [8]; in [9]; in the test with Aromatase (Homo sapiens)) was “inactive” throughout.
As to `CC#Cc1cc(C)nc(Nc2ccccc2)n1`, the Potency entry in [1], in test [2], in [3], in test [4], in [5] and in [9] was “inactive” each time. In addition, in the test with Aromatase (Homo sapiens), the Potency result is “inactive”.
Turning to `CCOP(=S)(OCC)Oc1ccc(Cl)cc1Cl`, the Potency result in test [1], in test [2], in test [3], in [4], in test [8] and in test [5] was “inactive” each time. In addition, the Potency entry (in test [7]; in [9]; in the test with Aromatase (Homo sapiens)) was “inactive” throughout.
Take `CCOP(=S)(OCC)SCCl`: the Potency entry in test [1], in test [2], in test [3], in test [4], in test [5] and in test [7] was “inactive” each time. Further, the Potency result in test [9] is “inactive”. The activation in test [6] (at 70.3 µM (top of the series)) was 9.52% (inactive).
On to `Cn1c(N)nc2c3cccnc3ccc21`, for which the Potency in test [1] is 26 µM (active). Also, the Potency entry in test [2], in [3], in test [4], in [8], in [5] and in test [7] was “inactive” each time. For the same molecule, the Potency result with Aromatase (Homo sapiens) was “inactive”. Further, the activation in test [6] (at 70.3 µM (top of the series)) is 9.73% (inactive).
On to `COC(=O)c1ccc(CBr)cc1`, for which the Potency entry in test [1], in [2], in [3], in [4], in test [5] and in [9] was “inactive” in each case. For the same molecule, in the test with Aromatase (Homo sapiens), the Potency result is “inactive”. In test [6], the Potency was 6.94 µM (active).
For `Clc1ccc(C(Cl)(Cl)Cl)cn1`, the Potency result in [1], in test [2], in [3], in test [4], in test [8] and in test [5] was “inactive” throughout. Besides, the Potency entry (in [9]; with Aromatase (Homo sapiens)) was “inactive” each time. In addition, the activation in test [6] (at 70.3 µM (top of the series)) is -9.37% (inactive).
With `CCOC(=O)NC(C)(C)Cc1ccc(Cl)cc1`, the Potency result in test [1], in [2], in test [3], in test [4], in test [5] and in test [7] was “inactive” throughout. Moreover, the Potency entry (in test [9]; with Aromatase (Homo sapiens)) was “inactive” throughout. Moreover, in [6] (at 70.3 µM (top of the series)), the activation is 6.17% (inactive).
In the case of `CCOC(=O)Nc1cccc(OC(=O)Nc2ccccc2)c1`, the Potency entry in test [1], in test [2], in [3], in [4], in [8] and in [5] was “inactive” throughout. The Potency result (in [9]; with Aromatase (Homo sapiens)) was “inactive” in each case. The Potency in test [6] was 27.3 µM (active).
Turning to `CCOC(=O)CC(SP(=S)(OC)OC)C(=O)OCC` (stereo not given), the Potency result in test [1], in test [2], in test [3], in test [4], in [8] and in [5] was “inactive” throughout. Further, the Potency result (in test [7]; in [9]; with Aromatase (Homo sapiens)) was “inactive” in each case.
Regarding `O=C(O)CBr`, the Potency entry (in [1]; in [2]; in test [3]; in test [8]; in test [9]; with Aromatase (Homo sapiens)) was “inactive” throughout.
In the case of `COC(=O)[C@@H](N)CCCN/C(N)=N/[N+](=O)[O-]`, the Potency entry (in [1]; in test [2]; in [3]; in [8]; in test [9]; with Aromatase (Homo sapiens)) was “inactive” in each case.
With `CCSC(=O)Cl`, the Potency result in test [1], in test [2], in test [3], in test [4], in [8] and in test [5] was “inactive” in each case. Besides, the Potency entry (in test [7]; in [9]; with Aromatase (Homo sapiens)) was “inactive” each time.
Regarding `CCOC(=O)N(C)N=O`, the Potency result (in test [1]; in test [2]; in [3]; in [8]; in test [9]; in the test with Aromatase (Homo sapiens)) was “inactive” throughout.
